{
  "source": "PubChem BioAssay (NCATS)",
  "note": "Inconclusive results are not listed. Values without a mark were called inactive. Activity calls are given as the source filed them. Unless noted, calls come from the whole dose curve.",
  "data": [
    {"tested_on": "not listed separately", "assay": "Primary qHTS for small molecule stabilizers of the endoplasmic reticulum resident proteome: Secreted ER Calcium Modulated Protein (SERCaMP) assay (AID 1508630; active = well fitted curve in the direction sought with a large enough effect; an effect the other way counts as inactive or inconclusive; note: % is set by controls: 0 for no effect and ±100 for the full control effect)", "conditions": "SH-SY5Y GLuc-SERCaMP (Gaussia luciferase released on ER calcium loss) secretion, thapsigargin, luminescence; series mostly up to 38.4 µM; activity change, negative = inhibition: at the top concentration", "how_it_was_run": "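GLuc-SERCaMP-expressing SH-SY5Y cells, pretreated 16 h with compound, are challenged with thapsigargin to empty ER calcium stores; after 4 h, coelenterazine is added directly to the medium and luminescence is imaged.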", "units": {"activity change, negative = inhibition": "%"}, "values": [
      {"molecule": "NC(N)=NCc1cccc(I)c1", "activity change, negative = inhibition": -29.5},
      {"molecule": "CC[C@H](c1ccc(O)cc1)[C@@H](CC)c1ccc(O)cc1", "activity change, negative = inhibition": -9.76},
      {"molecule": "CCOC(=O)[C@H](CCc1ccccc1)N[C@@H](C)C(=O)N1[C@H](C(=O)O)C[C@H]2CCCC[C@@H]21", "activity change, negative = inhibition": 4.19},
      {"molecule": "COc1cc([C@H]2Oc3cc([C@H]4Oc5cc(O)cc(O)c5C(=O)[C@@H]4O)ccc3O[C@@H]2CO)ccc1O", "activity change, negative = inhibition": -19.9},
      {"molecule": "c1ccc(CC2=NCCN2)cc1", "activity change, negative = inhibition": -3.56},
      {"molecule": "CN=C(N)NCCC[C@H](N)C(=O)O", "activity change, negative = inhibition": -9.24},
      {"molecule": "NC(=O)n1c(O)c(C(=O)c2cccs2)c2cc(Cl)ccc21", "Potency": "inactive"},
      {"molecule": "CC[C@]12CCCN3CCc4c(n(c5ccccc45)C(=O)C1)[C@@H]32", "activity change, negative = inhibition": 37.6},
      {"molecule": "CN1CCc2cccc3c2[C@H]1Cc1ccc(O)c(O)c1-3", "activity change, negative = inhibition": -25.1},
      {"molecule": "O[C@@H](c1cc(C(F)(F)F)nc2c(C(F)(F)F)cccc12)[C@H]1CCCCN1", "activity change, negative = inhibition": 228},
      {"molecule": "O=C(O)C(Cc1cc(I)c(O)c(I)c1)c1ccccc1", "note": "(stereo not drawn)", "activity change, negative = inhibition": -12.2}
    ]},
    {"tested_on": "not listed separately", "assay": "A High-Content qHTS Against Drug Library for the Identification of Small Molecules that Inhibit DYT1 Early Onset Primary Dystonia-Associated Cell Pathology (AID 1645839); note: potency is the fitted concentration of half-maximal effect", "conditions": "HEK293 Flp-In EGFP-delE TorsinA, punctate imaging, 48 h; series mostly up to 46.1 µM; % pathology change, negative = correction: at the top concentration", "how_it_was_run": "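In this high-content image screen, delE TorsinA mislocalization in inducible Flp-In 293 cells is scored as %pathology, with cell count serving as the counterscreen. Compound exposure lasts 48 h under tetracycline induction in reduced-serum medium.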", "values": [
      {"molecule": "O=C(c1ccc(F)cc1)C1CCN(CCn2c(=S)[nH]c3ccccc3c2=O)CC1", "% pathology change, negative = correction": "-0.957%"},
      {"molecule": "NC1CCN(c2nc3c(cc2F)c(=O)c(C(=O)O)cn3-c2ccc(F)cc2F)C1", "note": "(stereo not drawn)", "% pathology change, negative = correction": "-11.1%"},
      {"molecule": "C[C@]12CCC(=O)C=C1C=C[C@@H]1[C@@H]2CC[C@@]2(C)[C@H]1CC[C@@]21CCC(=O)O1", "% pathology change, negative = correction": "1.32%"},
      {"molecule": "CCCc1ncc(C[n+]2ccccc2C)c(N)n1", "% pathology change, negative = correction": "3.64%"},
      {"molecule": "CC1(C)OC[C@@H]2O[C@@]3(C(=O)O)OC(C)(C)O[C@H]3[C@@H]2O1", "% pathology change, negative = correction": "2.33%"},
      {"molecule": "O=C(CCN1CCN2CCCC2C1)N1c2ccccc2Sc2ccc(Cl)cc21", "note": "(stereo not drawn)", "% pathology change, negative = correction": "5.41% [at 19.1 µM]"},
      {"molecule": "CN1CCN(C2=Nc3ccccc3Sc3ccc(Cl)cc32)CC1", "% pathology change, negative = correction": "3.04%"},
      {"molecule": "CC(C)n1c(/C=C/[C@@H](O)C[C@@H](O)CC(=O)O)c(-c2ccc(F)cc2)c2ccccc21", "% pathology change, negative = correction": "-17.4%"},
      {"molecule": "C/C=C/c1ccc(O)c(OC)c1", "% pathology change, negative = correction": "9.12%"},
      {"molecule": "O=C(O)C1(C(=O)O)CCC1.[NH2-].[NH2-].[Pt+2]", "% pathology change, negative = correction": "0.664%"},
      {"molecule": "CCCCNc1ccc(C(=O)OCCOCCOCCOCCOCCOCCOCCOCCOCCOC)cc1", "% pathology change, negative = correction": "3.3%"},
      {"molecule": "Nc1ccc(C(=O)NCC(=O)O)cc1", "% pathology change, negative = correction": "-1.65%"},
      {"molecule": "CCN1CCN(C(=O)N[C@@H](C(=O)N[C@@H]2C(=O)N3C(C(=O)O)=C(CSc4nnnn4C)CS[C@H]23)c2ccc(O)cc2)C(=O)C1=O", "% pathology change, negative = correction": "11.8%"},
      {"molecule": "O=C(O)Cc1csc(-c2ccc(Cl)cc2)n1", "% pathology change, negative = correction": "-1.23%"},
      {"molecule": "CC(=O)Nc1ccc(OC(=O)c2ccccc2OC(C)=O)cc1", "% pathology change, negative = correction": "5.14%"},
      {"molecule": "N[C@H](C(=O)O)[C@@H](O)c1ccc(O)c(O)c1", "% pathology change, negative = correction": "17.8%"},
      {"molecule": "O=C(Nc1ncc([N+](=O)[O-])s1)c1cccs1", "% pathology change, negative = correction": "0.265%"},
      {"molecule": "O=C(O)P(=O)(O)O", "% pathology change, negative = correction": "7.57%"},
      {"molecule": "FC(F)(F)C(F)(F)C(F)(F)C(F)(F)C(F)(F)C(F)(F)C(F)(F)C(F)(F)Br", "% pathology change, negative = correction": "8.61%"},
      {"molecule": "C=C[C@H]1CN2CC[C@H]1C[C@H]2[C@H](O)c1ccnc2ccc(OC)cc12", "% pathology change, negative = correction": "-14.8%"},
      {"molecule": "CCCCN=C(N)N=C(N)N", "% pathology change, negative = correction": "-2.76%"},
      {"molecule": "Cc1cccc(C)c1NC(=O)c1ccccc1C(=O)O", "% pathology change, negative = correction": "19.5%"},
      {"molecule": "CN1CCN(CCC(=O)N2c3ccccc3Sc3ccc(C(F)(F)F)cc32)CC1", "Potency": "3.16 µM (active)"},
      {"molecule": "CCOc1ccccc1C(N)=O", "% pathology change, negative = correction": "5.71%"},
      {"molecule": "O=[N+]([O-])c1ccc(/C=N\\O)o1", "% pathology change, negative = correction": "0.723%"}
    ]},
    {"target": "Cytochrome P450 2D6 (Homo sapiens) (UniProt P10635)", "sequence (P10635 whole entry, looked up)": "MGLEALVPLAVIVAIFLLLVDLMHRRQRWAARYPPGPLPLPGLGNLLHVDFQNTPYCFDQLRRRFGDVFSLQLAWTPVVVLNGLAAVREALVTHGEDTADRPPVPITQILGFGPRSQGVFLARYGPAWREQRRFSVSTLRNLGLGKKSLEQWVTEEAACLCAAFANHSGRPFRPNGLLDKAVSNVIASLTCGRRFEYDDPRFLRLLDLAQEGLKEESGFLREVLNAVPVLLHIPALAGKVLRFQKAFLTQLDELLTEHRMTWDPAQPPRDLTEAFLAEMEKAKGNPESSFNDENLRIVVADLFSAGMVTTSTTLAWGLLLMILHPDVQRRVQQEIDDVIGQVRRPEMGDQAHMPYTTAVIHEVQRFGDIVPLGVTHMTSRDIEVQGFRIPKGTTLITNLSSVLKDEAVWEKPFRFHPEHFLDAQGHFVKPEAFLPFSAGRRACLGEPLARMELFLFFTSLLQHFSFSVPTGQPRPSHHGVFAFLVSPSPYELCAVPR", "assay": "Cytochrome P450 family 2 subfamily D member 6 (CYP2D6) small molecule antagonists: luciferase biochemical (cell-free) qHTS assay (AID 1645840; active = well fitted curve in the direction sought with a large enough effect in the repeat runs; an effect the other way counts as inactive or inconclusive; note: nearly all actives have a fitted effect of over 55% in size; note: potency is the fitted concentration of half-maximal effect; for activity change, negative = inhibition: % is set by controls: 0 for no effect and ±100 for the full control effect)", "conditions": "P450-Glo CYP2D6 enzyme, luciferin luminescence, 1 h; series mostly up to 57.4 µM; activity change, negative = inhibition: at the top concentration", "how_it_was_run": "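P450-Glo luminescent screen: recombinant CYP2D6 enzyme–proluciferin substrate mix preincubated with compound 10 min at room temperature, then NADPH regeneration added for 1 h at room temperature. Detection reagent added for 20 min; luciferin light read as relative luminescence units.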", "units": {"activity change, negative = inhibition": "%"}, "values": [
      {"molecule": "O=C(c1ccc(F)cc1)C1CCN(CCn2c(=S)[nH]c3ccccc3c2=O)CC1", "Potency": "0.776 µM (active)"},
      {"molecule": "NC1CCN(c2nc3c(cc2F)c(=O)c(C(=O)O)cn3-c2ccc(F)cc2F)C1", "note": "(stereo not drawn)", "activity change, negative = inhibition": 3.91},
      {"molecule": "C[C@]12CCC(=O)C=C1C=C[C@@H]1[C@@H]2CC[C@@]2(C)[C@H]1CC[C@@]21CCC(=O)O1", "activity change, negative = inhibition": -21.9},
      {"molecule": "CCCc1ncc(C[n+]2ccccc2C)c(N)n1", "activity change, negative = inhibition": 10.7},
      {"molecule": "CC1(C)OC[C@@H]2O[C@@]3(C(=O)O)OC(C)(C)O[C@H]3[C@@H]2O1", "activity change, negative = inhibition": 1.12},
      {"molecule": "O=C(CCN1CCN2CCCC2C1)N1c2ccccc2Sc2ccc(Cl)cc21", "note": "(stereo not drawn)", "Potency": "6.74 µM (active)"},
      {"molecule": "CN1CCN(C2=Nc3ccccc3Sc3ccc(Cl)cc32)CC1", "Potency": "15.5 µM (active)"},
      {"molecule": "C/C=C/c1ccc(O)c(OC)c1", "activity change, negative = inhibition": 9.88},
      {"molecule": "O=C(O)C1(C(=O)O)CCC1.[NH2-].[NH2-].[Pt+2]", "Potency": "19.5 µM (active)"},
      {"molecule": "CCCCNc1ccc(C(=O)OCCOCCOCCOCCOCCOCCOCCOCCOCCOC)cc1", "activity change, negative = inhibition": -18.9},
      {"molecule": "Nc1ccc(C(=O)NCC(=O)O)cc1", "activity change, negative = inhibition": -10.6},
      {"molecule": "CCN1CCN(C(=O)N[C@@H](C(=O)N[C@@H]2C(=O)N3C(C(=O)O)=C(CSc4nnnn4C)CS[C@H]23)c2ccc(O)cc2)C(=O)C1=O", "activity change, negative = inhibition": -21.8},
      {"molecule": "O=C(O)Cc1csc(-c2ccc(Cl)cc2)n1", "activity change, negative = inhibition": -1.1},
      {"molecule": "CC(=O)Nc1ccc(OC(=O)c2ccccc2OC(C)=O)cc1", "Potency": "15.5 µM (active)"},
      {"molecule": "N[C@H](C(=O)O)[C@@H](O)c1ccc(O)c(O)c1", "activity change, negative = inhibition": 4.66},
      {"molecule": "O=C(Nc1ncc([N+](=O)[O-])s1)c1cccs1", "Potency": "13.8 µM (active)"},
      {"molecule": "O=C(O)P(=O)(O)O", "activity change, negative = inhibition": -7.96},
      {"molecule": "FC(F)(F)C(F)(F)C(F)(F)C(F)(F)C(F)(F)C(F)(F)C(F)(F)C(F)(F)Br", "activity change, negative = inhibition": -7.43},
      {"molecule": "Cc1cccc(C)c1NC(=O)c1ccccc1C(=O)O", "activity change, negative = inhibition": 0.165},
      {"molecule": "CN1CCN(CCC(=O)N2c3ccccc3Sc3ccc(C(F)(F)F)cc32)CC1", "Potency": "0.0347 µM (active)"},
      {"molecule": "CCOc1ccccc1C(N)=O", "activity change, negative = inhibition": -4.78},
      {"molecule": "O=[N+]([O-])c1ccc(/C=N\\O)o1", "Potency": "13.8 µM (active)"}
    ]}
  ]
}
